Measured values as given in PubChem BioAssay AID602292 (National Center for Advancing Translational Sciences (NCATS), 2012).
Out of some 1,300 compounds screened, about 380 (29%) were called active. About 37% were inconclusive and are not listed. Calls come from the whole dose curve; as a rule, active = well fitted inhibition curve with a large enough effect; inconclusive = small, poorly fitted or top-dose-only effect; inactive = flat fitted curve, though single readings scatter. The list shows a part of the results. A call without a number means that no potency is given here.

Target: Thyrotropin receptor (Homo sapiens) (UniProt P16473)
Test: qHTS for antagonists of the Thyroid Stimulation Hormone Receptor: Hit Validation in Primary Screen; note: nearly all actives have a fitted effect of over 80% in size
Details: TSHR-expressing cells, cAMP antagonist mode; series mostly up to 58 µM
Summary of the method: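 Competitive HTRF detected cAMP in lysates of TSHR cells, read 30 minutes after antibody and d2 addition at room temperature. Before lysis, cells had 2 hours at 37 deg C with compound plus EC80 TSH, 4nM final.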
Potency is the fitted concentration of half-maximal effect.

Thyrotropin receptor (Homo sapiens), sequence (P16473 whole entry, looked up): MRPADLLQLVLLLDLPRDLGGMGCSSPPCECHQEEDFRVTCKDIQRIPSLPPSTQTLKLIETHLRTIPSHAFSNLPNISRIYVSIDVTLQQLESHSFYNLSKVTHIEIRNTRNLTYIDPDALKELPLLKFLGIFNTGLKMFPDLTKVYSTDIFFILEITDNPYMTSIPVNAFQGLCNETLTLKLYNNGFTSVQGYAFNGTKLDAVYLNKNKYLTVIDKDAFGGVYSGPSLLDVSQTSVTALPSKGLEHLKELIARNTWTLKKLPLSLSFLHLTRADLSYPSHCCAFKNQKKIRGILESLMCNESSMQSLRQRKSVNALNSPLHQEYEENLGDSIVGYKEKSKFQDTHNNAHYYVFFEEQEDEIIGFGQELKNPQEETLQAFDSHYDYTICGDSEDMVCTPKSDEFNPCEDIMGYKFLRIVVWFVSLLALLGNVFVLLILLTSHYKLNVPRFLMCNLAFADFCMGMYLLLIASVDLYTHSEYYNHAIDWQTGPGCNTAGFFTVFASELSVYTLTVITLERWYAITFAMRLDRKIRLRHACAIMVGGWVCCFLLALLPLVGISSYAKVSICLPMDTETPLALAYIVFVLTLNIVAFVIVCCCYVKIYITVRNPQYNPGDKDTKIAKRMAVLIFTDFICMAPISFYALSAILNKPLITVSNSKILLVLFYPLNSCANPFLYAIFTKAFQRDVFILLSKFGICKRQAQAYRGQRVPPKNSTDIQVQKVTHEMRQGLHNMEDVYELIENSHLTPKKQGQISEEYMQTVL

SMILES	Potency
CCN(CC)c1ccc(NC2=C(Cl)C(=O)c3ccccc3C2=O)cc1	23.9 µM (active)
Nc1nc2nc(-c3ccccc3)cc(C(F)(F)F)c2s1	inactive
COc1cccc(OCC(O)CN2CC(C)CC(C)C2)c1 (stereo unspecified)	inactive
O=C(Oc1c(Br)cc([N+](=O)[O-])cc1Br)c1cccnc1	4.26 µM (active)
O=C(NC(=S)Nc1ccc(C(=O)N2CCOCC2)cc1)c1ccc([N+](=O)[O-])cc1	inactive
CS(=O)(=O)c1ncc(Cl)c(C(=O)Nc2ccc3ccccc3c2)n1	30.1 µM (active)
Cc1c(N=Nc2c(-c3ccc([N+](=O)[O-])cc3)[nH]n(C(N)=S)c2=O)cccc1[N+](=O)[O-]	3.79 µM (active)
CCc1nnc(NS(=O)(=O)c2ccc(NC(=O)COc3ccc4ccccc4c3)cc2)s1	inactive
CCOc1ccc(CNC(=O)CCCn2nc(CC)n3c(cc4occc43)c2=O)cc1	inactive
Cc1ccc(Cl)cc1NC(=O)c1cc2ccccc2cc1O	3.79 µM (active)
NC(=O)CSc1oc(-c2ccco2)nc1S(=O)(=O)c1ccccc1	inactive
Cc1ccc(S(=O)(=O)NCCNc2ccc([N+](=O)[O-])cc2)cc1	inactive
O=C(COc1cccc2ccccc12)Nc1ccc(Cl)cc1C(=O)O	4.78 µM (active)
O=C(CSc1nnc(NC(=O)c2cccc(Br)c2)s1)NCC1CCCO1 (stereo unspecified)	inactive
COc1ccc(-c2nc(CS(=O)CC(=O)NCc3ccccc3)c(C)o2)cc1OC (stereo unspecified)	inactive
COc1ccc(CCNC2=C(Cl)C(=O)N(CCc3ccccc3)C2=O)cc1OC	26.9 µM (active)
Cc1nn(-c2ccccc2)c(C)c1NC(=O)COc1ccc(Br)cc1Cl	23.9 µM (active)
CC(C)NC(=O)COc1coc(CN2CCN(c3ccccc3F)CC2)cc1=O	inactive
Cc1ccc(NC(=O)Nc2ccc3c(c2)N(C)C(=O)CS3)cc1C	30.1 µM (active)
O=[N+]([O-])c1ccc(S(=O)(=O)c2ccccc2)nc1	37.9 µM (active)
O=C(O)c1ccc(CNC(=O)c2ccc3c(c2)C(=O)N(Cc2cccnc2)C3=O)cc1	inactive

SMILES	Potency
O=[N+]([O-])c1ccc(NC(=S)NCc2ccc(F)cc2)cc1	9.53 µM (active)
CCC(=O)OCCNc1cc(Sc2nccn2C)c2nonc2c1[N+](=O)[O-]	19 µM (active)
O=C(Nc1ccccc1C(=O)N1CCN(c2cccc(Cl)c2)CC1)C1=CSCCO1	inactive
CSC1=NSC2=NC(=O)/C(=C\c3coc4ccccc4c3=O)C(=N)N12	2.69 µM (active)
Cc1ccc(CS(=O)(=O)c2ncc(Cl)c(C(=O)Nc3nnc(C(C)C)s3)n2)cc1	23.9 µM (active)
Cc1ccc(C(=O)Nc2cccc([N+](=O)[O-])c2)cc1S(=O)(=O)Nc1ccc(NC(=O)c2ccccc2)cc1	inactive
CCSc1ccc(C(=O)Nc2ccc(Br)cn2)cc1[N+](=O)[O-]	inactive
Cc1ccc(S(=O)(=O)N2CCN(C(=O)Cc3ccsc3)CC2)c(C)c1	inactive
Cc1ccc(CCC(=O)NCc2ccccc2)o1	inactive
CCn1nc(C)c(CN2CCCC(CNS(=O)(=O)c3ccc(OC)cc3)C2)c1C (stereo unspecified)	inactive
CC(C)CC(=O)NC(NC(=S)Nc1sc2c(c1C#N)CCCC2)C(Cl)(Cl)Cl (stereo unspecified)	23.9 µM (active)
O=C(Nc1cccc(Cl)c1)c1cc(N=Nc2ccc([N+](=O)[O-])cc2Cl)ccc1O	0.478 µM (active)
Cc1ccc(OC(F)F)c(NC(=O)Nc2cccc(C(F)(F)F)c2)c1	26.9 µM (active)
O=C(NCCS(=O)(=O)N1CCN(c2ccccc2)CC1)C1CC(=O)N(c2ccccc2)C1 (stereo unspecified)	inactive
Cc1sc2ncn(CC(=O)NCCCC(=O)NCc3ccc(F)cc3)c(=O)c2c1C	inactive
COC(=O)c1cc(-c2c[nH]c3ccccc23)n[nH]1	inactive
COc1ccc(OC)c(C2=NOC(C(=O)NCC3CCCO3)C2)c1 (stereo unspecified)	inactive
O=C(Nn1cnnc1)C(c1ccccc1)c1ccccc1	inactive
Cc1ccc(/C=C/C(=O)Nc2ccc(Oc3ccccc3)cc2)o1	23.9 µM (active)
COc1cc2c(cc1OC)CN(C(=S)NC(=O)c1ccccc1)CC2	inactive
Clc1ccc(CSc2nnc(CNc3cccc(Cl)c3)o2)cc1	23.9 µM (active)

SMILES	Potency
CC(=O)N(C1=C(Cl)C(=O)c2ccccc2C1=O)C1CCCCC1	30.1 µM (active)
CC(C)(C)NC(=O)C(c1ccc(O)cc1)N(Cc1ccccc1)C(=O)CCC(=O)Nc1nccs1 (stereo unspecified)	inactive
Cc1ccc(CCNC(=O)CN2C(=O)COc3ccc(S(=O)(=O)N4CCC(C)CC4)cc32)cc1	inactive
N#Cc1ccc(NC(=O)Nc2ccc(Cl)cc2)cc1	7.57 µM (active)
CCCNc1c(NS(=O)(=O)c2ccc(Br)cc2)c(=O)oc2ccccc12	inactive
COc1cc(NS(=O)(=O)c2ccc(NC(=O)c3ccc(F)cc3)cc2)ncn1	inactive
CC(=O)c1ccc(NC(=O)C(C)N(C)CC(=O)Nc2ccc(N3CCOCC3)cc2)cc1 (stereo unspecified)	inactive
COc1ccccc1CNS(=O)(=O)c1ccc(-n2cccn2)cc1	inactive
Cc1ccc(CNS(=O)(=O)c2ccc(CN3C(=O)c4cccnc4C3=O)s2)o1	inactive
COc1ccc(/C=C/C(=O)c2ccc(NS(=O)(=O)c3ccc(C)cc3)cc2)cc1O	23.9 µM (active)
Cc1c(C(=O)Nc2ccc3c(c2)OCCO3)sc2nc(-c3ccccc3)cn12	30.1 µM (active)
O=C(N=C1SC2CS(=O)(=O)CC2N1c1ccc(F)cc1)C1CC1 (stereo unspecified)	inactive
CCCCn1c(-c2csc3c2CCCC3)n[nH]c1=S	30.1 µM (active)
CC(=O)Oc1c(C)cc(Cl)cc1C(=O)Nc1ccc([N+](=O)[O-])cc1Cl	0.478 µM (active)
COc1ccc(OCC(=O)NC(=S)Nc2ccc(N3CCOCC3)c(Cl)c2)cc1	19 µM (active)
CCc1nnc(NC(=O)c2ccc(Cl)c(S(=O)(=O)N3CCc4ccccc43)c2)s1	7.57 µM (active)
COc1ccc(NC(=O)Cn2nnc(C(=O)NCc3cccs3)c2N)c(OC)c1	inactive
O=C(NCc1cccc(Cl)c1)c1cc(COc2ccc3ncccc3c2)on1	9.53 µM (active)
COc1cc(C(=O)NCCNC(=O)c2cnccn2)cc(OC)c1OC	inactive
